In the library only some 19% were active in any assay of this set; here they are far more common.
Shiga toxin inh: A qHTS for Small Molecule Inhibitors of Shiga Toxin | Vero cells, Shiga toxin protein synthesis inhibition reporter | inhibition, % at 38.7 µM | actives 9.2% (n = 290,000); in the data active means inhibition mostly above about 28%, no sharp cut-off; inactive means mostly below about 43%
CHX counter: Cycloheximide Counterscreen for Small Molecule Inhibitors of Shiga Toxin; cell reporter, cycloheximide protein synthesis inhibition counterscreen; max response, %; actives 12% (n = 300,000); in the data active means max response mostly above about 13%, no sharp cut-off; inactive means mostly below about 14%; further: read at 38.3 µM for the half of the compounds with a filed dose
LASV entry inh: qHTS for Inhibitors of binding or entry into cells for Lassa Virus; Lassa virus pseudotype entry inhibition, cell reporter; Potency, µM (highest dose often 37.9 µM), most hits filed as inhibitors; actives 1.2% (n = 300,000); AID 540256, 2011; calls by dose curve; tested in HEK293 cells; further: nearly all actives have a fitted effect of over 50% in size
Pf growth 48h: Primary qHTS for delayed death inhibitors of the malarial parasite plastid, 48 hour incubation; P. falciparum luciferase growth in erythrocytes, 48 h; Potency, µM (top dose mostly 28.7 µM), most hits filed as inhibitors; actives 5.9% (n = 310,000)
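Read-out is firefly luciferase luminescence from an integrated reporter in P. falciparum, so falling signal marks reduced parasite growth. Infected erythrocytes were at 2% hematocrit and 0.1% parasitemia (final) in Albumax-supplemented RPMI 1640.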
Pf growth 96h: Primary qHTS for delayed death inhibitors of the malarial parasite plastid, 96 hour incubation | P. falciparum luciferase reporter growth, 96 h | Potency, µM (titrated, usually from 28.7 µM), hits mostly inhibitors | actives 6.9% (n = 320,000)
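Compounds incubated with erythrocytes infected by luciferase-expressing P. falciparum (2% hematocrit, 0.05% parasitemia final) for 96 hours, 37 C in 5% CO2. Growth inhibition scored as decreased luciferase luminescence.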
Marburg entry inh: qHTS for inhibitors of binding or entry into cells for Marburg Virus. AID 540276, 2011. Marburg virus pseudotyped entry inhibition, cell reporter. Potency, µM (highest dose often 37.8 µM), usual class: inhibitors. actives 1.8% (n = 300,000); calls by dose curve; tested in HEK293 cells
Hits are given with their value; . = inactive; ? = inconclusive; / = no result given; [ ] = dose if it differs, or a comment. Unless noted, the call rests on the fitted dose curve; in most records, active means well fitted inhibition curve with a large enough effect; inconclusive means small, poorly fitted or top-dose-only effect, or another doubt; inactive means no such curve, though single readings can be large or run the other way.

SMILES | Shiga toxin inh | CHX counter | LASV entry inh | Pf growth 48h | Pf growth 96h | Marburg entry inh
Cc1ccc2occ(C(c3nnnn3Cc3ccccc3)N3CCOCC3)c(=O)c2c1 (stereo unspecified) | . | . | . | ? | . | .
OC(CN(Cc1ccccc1)Cc1ccccc1)c1ccccc1 (stereo unspecified) | / | / | . | / | / | ?
O=C(O)CCCC(=O)N1N=C(c2c(-c3ccccc3)c3cc(Cl)ccc3[nH]c2=O)CC1c1cccs1 (stereo unspecified) | . | . | . | . | ? | .
CC(=O)NC1C(=O)N=C(SCc2ccccc2)NC1=O (stereo unspecified) | . | . | . | . | / | .
COC(=O)c1ccn(CC(=O)NC2CCCCC2)n1 | . | . | / | . | . | /
OCCNCc1c(OCc2ccc(Cl)cc2)ccc2ccccc12 | . | . | ? | .[0.00184 µM] | . | 5.6µM
COc1ccccc1N1CCN(C(=O)CCCCCn2c(=O)[nH]c3ccsc3c2=O)CC1 | . | . | ? | 13.1µM | . | ?
CCc1ccc(Nc2n[n+](-c3ccccc3)c(-c3cc(OC)c(OC)cc3Br)s2)cc1 | . | . | / | ? | 12µM | /
O=C(NCC1OCCc2ccccc21)c1ccco1 (stereo unspecified) | 34.2 | 19.5 | . | . | . | .
COC(=O)C1=C(c2cccc(OCc3ccccc3)c2)C[C@@H]2CC[C@H]1N2C(=O)NCc1ccc([N+](=O)[O-])cc1 | / | / | / | 11.7µM | ? | /
NC(N)=NC(=S)Nc1ccc(Cl)cc1 | 39 | 34 | ? | . | . | ?
CN1N=C(c2ccc(F)c(F)c2)CSC1=NCc1ccccc1 | . | . | . | . | . | .
Cc1ccc(CN(C(=O)COc2cccc([N+](=O)[O-])c2)c2ccccn2)o1 | / | / | ? | / | / | 2.8µM
CCOC(=O)c1c(-n2cccc2)sc2c1CCCC2=O | . | . | . | . | . | .
Cc1ccc(N2C(=O)CC(Sc3nccc(C)n3)C2=O)cc1 (stereo unspecified) | . | . | . | . | . | ?
CCOc1cc(C(=O)Nc2ccc3c4c(cccc24)C(=O)N3CC)cc(OCC)c1OCC | . | . | . | / | ? | 18µM
COC(=O)C1=C(c2cccc(C#N)c2)C[C@@H]2CC[C@H]1N2C(=O)NC1CCCCC1 | / | / | / | ? | . | /
CC(=O)Cn1cnc2sc(-c3ccccc3)cc2c1=O | 36 | 39 | ? | / | . | .
CCCCNC(=O)c1ccc(CNc2c(N3CCC(C(=O)OCC)CC3)c(=O)c2=O)cc1 | . | . | . | 12µM | ? | ?
COc1ccccc1Oc1coc2cc(O)ccc2c1=O | . | . | . | . | . | .
CC(C)C(=O)Nc1nnc(COc2ccc(Cl)cc2)s1 | . | . | / | . | . | .
CC(=O)NCCCc1nc2ccccc2n1Cc1ccccc1F | . | . | . | . | . | .
Cc1cccc(C(C)C)c1NC(=O)CN1C(=O)NC2(CCc3ccccc32)C1=O (stereo unspecified) | / | / | . | . | ? | .
O=C(C(=O)N1CCN(c2ccc(F)cc2)CC1)c1cn(CC(=O)N2CCOCC2)c2ccccc12 | . | . | / | . | 13.1µM | /
O=[N+]([O-])c1ccc2c(c1)ncn2CCc1ccccc1 | . | . | / | ? | 0.52µM | /
SMILES | Shiga toxin inh | CHX counter | LASV entry inh | Pf growth 48h | Pf growth 96h | Marburg entry inh
O=C(Nc1nc2cc3c(cc2s1)OCCO3)c1ccco1 | . | . | 0.794µM | . | . | 0.794µM
CCOC(=O)C1CCN(c2c(NCc3ccc(C(=O)Nc4ccc(C)cc4)cc3)c(=O)c2=O)CC1 | . | . | / | 4.7µM | 4.1µM | /
CN(C)CCCN(C(=O)c1ccc(S(=O)(=O)N2CCc3ccccc32)cc1)c1nc2ccc(F)cc2s1 | . | . | ? | ? | ? | ?
O=S(=O)(Nc1cccc(-c2nnco2)c1)c1ccc(Cl)cc1 | . | . | / | ? | . | /
COc1ccc(OCC(=O)Nc2cccc3ncccc23)cc1 | . | . | . | . | . | .
NS(=O)(=O)c1ccc(CCNC(=O)c2ccco2)cc1 | . | . | . | . | . | .
O=C(Cc1ccccc1)NC(c1ccco1)c1c(O)ccc2ccccc12 (stereo unspecified) | . | . | / | ? | . | /
Nc1ccccc1-[n+]1c(-c2ccccc2)cc(-c2ccccc2)cc1-c1ccccc1 | . | . | ? | 4.7µM | 2.1µM | 8.9µM
C[C@H]1C2Cc3ccc(O)cc3[C@]1(C)CCN2CC1CC1 | / | / | . | / | / | ?
O=C(Nc1ccccc1)N(C1=NCCC1)c1ccccc1 | . | . | . | . | . | .
COc1ccc(C2CC(=O)C3=C(C2)NC(C)=C(C(=O)Nc2ccccc2C)C3c2coc3ccc(C)cc3c2=O)cc1OC (stereo unspecified) | . | . | . | 2.3µM | ? | ?
Cc1ccccc1OCCSCc1nc2ccccc2[nH]1 | . | . | . | ? | 13µM | .
CCc1ccc(Nc2n[n+](-c3ccccc3)c(-c3ccc(N(CC)CC)cc3)s2)cc1 | 51 | 35 | / | ? | 3.3µM | /
CC12CCC(C(=O)Nc3cccc(Cl)c3)(C(Br)C1=O)C2(C)C (stereo unspecified) | . | . | ? | ? | 15µM | ?
CCCS(=O)(=O)N1CCC(C(=O)NC2CCCC(C)C2C)CC1 (stereo unspecified) | . | . | . | . | 9.28µM | .
CCOc1cc(N2CCOCC2)c(OCC)cc1NC(=O)c1nn(CC)c(=O)c2ccccc12 | / | / | . | 10µM | 2.6µM | .
Cc1cccc(NC(=O)Cn2c(O)c(N=NC(N)=S)c3ccccc32)c1 | . | . | ? | . | 15µM | ?
Cc1ccccc1NC(=O)c1ccc(OCc2c(C)noc2C)cc1 | / | / | . | ? | . | .
COC(=O)C1=C(c2ccc3ccccc3c2)C[C@@H]2CC[C@H]1N2C(=O)N1CCC(O)CC1 | / | / | / | ? | . | /
O=[N+]([O-])c1cc(-c2ccccc2)cc([N+](=O)[O-])c1O | / | / | . | / | / | .
O=S(=O)(c1ccccc1)N1CCC(c2ccncc2)CC1 | / | / | . | / | / | /
O=c1cc(CSc2nc3ccccc3[nH]2)c2ccccc2[nH]1 | 53 | 28 | ? | / | . | .
CCCNC(=O)N1[C@H]2CC[C@@H]1C(C(=O)OC)=C(c1cccc(C#N)c1)C2 | / | / | / | . | . | /
CC(=O)c1cccc(NC(=O)C2C3C=CC(C3)C2C(=O)O)c1 (stereo unspecified) | . | . | / | . | . | /
CCC(NC(=O)c1cc(COc2ccc(OC)cc2Cl)on1)c1ccncc1 (stereo unspecified) | . | 64 | . | . | ? | ?
COC(=O)C1=C(c2ccc(F)cc2OCc2ccccc2)C[C@@H]2CC[C@H]1N2C(=O)NC1Cc2ccccc2C1 | / | / | / | ? | 1.7µM | /
O=[N+]([O-])c1ccc2c(c1)ncn2-c1ccccc1 | . | . | ? | . | ? | .
CCCC(c1nnnn1C(C)(C)CC)N(Cc1ccco1)Cc1cc2ccc(OC)cc2[nH]c1=O (stereo unspecified) | . | . | ? | . | . | 13µM
